The source made the active and inactive calls. Rule for the calls: active = hit-call score of the fitted dose curve at least 0.9, where 1 is the maximum; inactive = score below 0.9.
The molecules below were run on Tumor necrosis factor receptor 1 (TNFRSF1A), TNFRSF1A (gene 7132) (assay: LTEA_HepaRG_TNFRSF1A: Life Technologies and Expression Analysis (LTEA) Assay for Tumor necrosis factor receptor 1 (TNFRSF1A) using HepaRG (AID 2283535)). Conditions: mRNA level, 48 h; actives raise or lower the signal.
Procedure: LTEA_HepaRG is a cell based, multiplexed-readout assay that uses HepaRG, a human liver cell line, with measurements taken at 48 hours after chemical dosing on a 96-well plate.LTEA_HepaRG_TNFRSF1A is one of 102 assay component(s) measured in the LTEA HepaRG cell culture assay. It is a marker of Cell proliferation, survival, death.Data from the assay component LTEA_HepaRG_TNFRSF1A was analyzed into 1 endpoint. This assay endpoint, LTEA_HepaRG_TNFRSF1A, was analyzed with bidirectional fitting relative to DMSO as the negative control and baseline of activity. Using a type of inducible reporter, measures of mRNA induction for gain or loss-of-signal activity can be used to understand regulation of transcription factor activity. To generalize the intended target to other relatable targets, this assay endpoint is annotated to the cytokine receptor intended target family, where the subfamily is TNF receptor.
A total of 1060 chemcials from the ToxCast library were tested in eight-point concentration-response experiments. Cell culture and cytotoxicity assays were conducted at Thermo Fisher Scientific's Custom Services facility (Madison, WI). A single lot of human HepaRG cells (Thermo Fisher Scientific, Frederick, MD) was used for the cell culture experiments. 96-well format collagen type I coated plates of human HepaRG cells were prepared using established methods. Briefly, cryopreserved HepaRG cells were thawed, plated at a density of approximately 100,000 cells/well in HepaRG Thaw, Plate, and General Purpose media (HPRG770, Thermo Fisher Scientific), and incubated for 48 hours. 0.5% DMSO was selected as vehicle control to balance the requisite need of DMSO in HepaRG cultures to maintain differentiation (for example, baseline metabolism, proportions of hepatocytes vs. cholangiocytes), while enabling further hepatic receptor pathway activation (for example, PXR and CAR) in response to chemical exposure. 48 hours after plating, the culture medium was replaced with HepaRG Serum-Free Incudtion Media. Cells were exposed to each test chemical in duplicate and maintained in CO2 incubators for another 48 hours. Chemical plates were thawed to room temperature and 200x concentrations of treatment groups were prepared. 8-point conentration-reponse curves were made with the highest exposure at 100 uM, followed by half-log dilutions, all in 0.5% DMSO. Each test plate contained variouse controls, induction positive controls (1mM phenobarbital), cytotoxicity positive controls ([…] aflatoxin B1), vehicle controls (0.5% DMSO), and total lysis controls (0.5% DMSO). Cell morphology images were taken using an Essen IncuCyte FLR automated microscope, with six 96-well plates imaged in about 24 minutes. Images were captured and exported and JPEG files. Spent culture media was transfered to black-well plates for the LDH assay, and remaining media was sorted at -80 C for later use. Cells were treated with RLT buffer and frozen until shipped for gene expression analysis. Total RNA was isolated from the cell suspension in 75 uL of Buffer RLT (Qiagen, Germantown, MD 20874) by Quintiles/Expression Analysis (Durham, NC) using a custom isolation procedure. Total RNA from each plate well was transferred to a preamplification plate. Fluidigm's 96.96 Dynamic ArrayTM (Fluidigm, Amsterdam, the Netherlands) technology was used for gene expression analyses by quantitative reverse transcription polymerase chain reaction (qRT-PCR, performed by Quintiles/Expression Analysis, Durham, NC)89. Standard TaqManTM Assays (Applied Biosystems/ThermoFisher Scientific, Foster City, CA) were used to assess the expression of 93 genes selected based on their selectivity and sensitivity to important hepatic receptors known to be modulated by environmental chemicals; importance in human hepatocyte functionality; and hepatotoxicity. […]

Structure (SMILES)	outcome	AC50
C[Si]1(C)O[Si](C)(C)O[Si](C)(C)O[Si](C)(C)O1	inactive	–
CCCCCCC(=O)OCC	inactive	–
CCCCCCCCCCCCCCCCCC(=O)O	inactive	–
Cc1cc(=O)[nH]c(=S)[nH]1	inactive	–
O=[N+]([O-])C(CO)(CO)CO	inactive	–
CCc1c(C(=O)NN2CCCCC2)nn(-c2ccc(Cl)cc2Cl)c1-c1ccc(Br)cc1	inactive	–
COc1cc(S(=O)(=O)O)c(C)cc1N=Nc1c(O)ccc2cc(S(=O)(=O)O)ccc12	inactive	–
CCCCCCCC=O	inactive	–
Nc1ccc(S(=O)(=O)c2ccc(N)cc2)cc1	inactive	–
CC(C)(C)c1cc(O)c(C(C)(C)C)cc1O	–	78.3 µM (active)
Cc1ccc(C)c(O)c1C	inactive	–
CCOc1ccc2c(c1)C(C)=CC(C)(C)N2	inactive	–
Cc1ccccc1Cl	inactive	–
O=C(N[C@@H](Cc1ccccc1)[C@@H](O)C(=O)N1C[C@@H](O)[C@@H](O)C1)c1cc2cc(Cl)ccc2[nH]1	inactive	–
NS(=O)(=O)c1cc2c(cc1Cl)NCNS2(=O)=O	inactive	–
Cc1c(C(=O)O)c(O)cc2c1C(=O)c1c(O)c([C@@H]3O[C@H](CO)[C@@H](O)[C@H](O)[C@H]3O)c(O)c(O)c1C2=O	inactive	–
COc1cc(-c2nc(NC(=O)c3cc4cc(C)cc(C)c4n3CC(=O)O)sc2CCC2CCCCC2)c(OC)cc1Cl	–	6.91 µM (active)
CNCc1cc(F)ccc1Oc1ccc(Cl)c(Cl)c1	inactive	–
CCCCCC(=O)O	inactive	–
CCCCc1ccc2c(n1)[C@@H](c1ccc(OC)cc1C[C@H](C)C(=O)O)[C@H](C(=O)O)[C@H]2c1ccc2c(c1)OCO2	inactive	–

Structure (SMILES)	outcome	AC50
CC(=O)Oc1ccccc1C(=O)O	inactive	–
CC(=O)OCCOCCOCCOC(C)=O	inactive	–
COc1ccc(C)cc1N	inactive	–
CCCCN(CCCC)CCCC	inactive	–
Clc1cc(Cl)c(Cl)cc1Cl	inactive	–
CN1CCCC1=O	inactive	–
CCCCCCCCCCCC(=O)OC	inactive	–
Nc1ccccc1N	–	50 µM (active)
CC=Cc1ccc(O)c(OC)c1	inactive	–
Cc1oc(-c2ccccc2)nc1CCOc1cccc2c1ccn2CCC(=O)O	inactive	–
NCCO	inactive	–
Cc1ccc(Cl)cc1	inactive	–
CC(=O)OC/C=C(\C)CCC=C(C)C	inactive	–
FC(F)(F)C(F)(F)C(F)(F)C(F)(F)C(F)(F)C(F)(F)CCI	inactive	–
CCOC(=O)C(C)(C)Oc1ccc(Cl)cc1	inactive	–
Cc1cccc([N+](=O)[O-])c1C	inactive	–
COc1ccc(S(=O)(=O)N2C(=O)[C@@](c3ccccc3OC)(N3C[C@H](O)C[C@H]3C(=O)N(C)C)c3cc(Cl)ccc32)c(OC)c1	inactive	–
CCCCCCCCCCCCCO	inactive	–
Cc1ccc2ncccc2c1	inactive	–
CCCCCCCCCCCCCCCC	inactive	–

Reference: PubChem BioAssay (EPA / NIEHS)
